ChEMBL document CHEMBL3988442, “University of Dundee, Small-Polar-MMV Screening Library” (2021)
For some of these results: Results with a measured potency or affinity are listed apart.

Key:
Design in all cases: scale not given: direction of the effect not stated beside the values
[1] = biological target: Protein translocase subunit SecA (Escherichia coli (strain K12)) (UniProt P10408); test: Assay to Identify E. coli SecA ATPase Inhibitors; type: functional; details: 30 µM
[2] = biological target: T1, Ubiquitin-activating enzyme e1, putative (Leishmania donovani (strain BPK282A1)) (UniProt E9BSI1); test: Leishmania donovani Ubiquitin Activating Enzyme (LdE1); type: functional; details: 30 µM
T1 sequence (whole entry): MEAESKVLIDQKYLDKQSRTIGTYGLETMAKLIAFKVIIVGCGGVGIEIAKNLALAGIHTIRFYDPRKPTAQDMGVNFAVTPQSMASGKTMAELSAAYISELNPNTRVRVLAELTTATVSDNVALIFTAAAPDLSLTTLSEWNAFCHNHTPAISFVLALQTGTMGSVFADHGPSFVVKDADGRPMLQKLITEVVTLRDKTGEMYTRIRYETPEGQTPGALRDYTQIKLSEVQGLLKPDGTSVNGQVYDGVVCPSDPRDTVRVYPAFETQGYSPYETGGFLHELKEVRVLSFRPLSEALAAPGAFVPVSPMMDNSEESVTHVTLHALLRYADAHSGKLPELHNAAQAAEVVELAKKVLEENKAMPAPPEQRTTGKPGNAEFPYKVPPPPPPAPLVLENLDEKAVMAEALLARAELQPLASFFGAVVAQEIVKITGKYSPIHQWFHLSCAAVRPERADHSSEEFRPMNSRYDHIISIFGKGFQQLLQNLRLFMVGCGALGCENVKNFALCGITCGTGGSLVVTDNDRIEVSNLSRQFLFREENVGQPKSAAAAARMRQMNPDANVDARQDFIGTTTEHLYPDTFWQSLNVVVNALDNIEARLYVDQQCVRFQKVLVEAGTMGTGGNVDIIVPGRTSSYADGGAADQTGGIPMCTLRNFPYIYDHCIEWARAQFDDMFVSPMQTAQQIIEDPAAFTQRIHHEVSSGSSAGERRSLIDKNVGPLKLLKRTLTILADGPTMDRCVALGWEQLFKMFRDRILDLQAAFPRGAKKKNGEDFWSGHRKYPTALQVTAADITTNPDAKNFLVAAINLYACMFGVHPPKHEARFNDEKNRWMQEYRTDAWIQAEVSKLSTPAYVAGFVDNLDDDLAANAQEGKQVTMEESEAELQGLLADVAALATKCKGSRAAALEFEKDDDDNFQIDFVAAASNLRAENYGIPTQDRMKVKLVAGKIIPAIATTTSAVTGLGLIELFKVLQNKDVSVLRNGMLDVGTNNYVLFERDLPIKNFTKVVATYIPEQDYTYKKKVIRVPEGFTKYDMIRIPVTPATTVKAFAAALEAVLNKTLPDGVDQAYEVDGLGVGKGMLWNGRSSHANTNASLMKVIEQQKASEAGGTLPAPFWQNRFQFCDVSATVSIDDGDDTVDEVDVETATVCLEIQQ

[3] = biological target: AMP-activated protein kinase, AMPK (Homo sapiens) (UniProt P54646+O43741+P54619+Q9UGJ0+Q9Y478+Q13131+Q9UGI9); test: AMP-dependent Kinase enzyme assay. An in vitro enzyme assay that detects ADP turnover that is directly proportional to AMPK activity. This uses naive AMPK that is activated during the assay with MK-8722; type: functional; details: 30 µM
[4] = biological target: Sialic acid-binding Ig-like lectin 9 (Homo sapiens) (UniProt Q9Y336); test: Hs-Siglec9 ALPHAscreen SOP 20170721; details: 10 µM
Sialic acid-binding Ig-like lectin 9 (Homo sapiens), sequence (Q9Y336 whole entry): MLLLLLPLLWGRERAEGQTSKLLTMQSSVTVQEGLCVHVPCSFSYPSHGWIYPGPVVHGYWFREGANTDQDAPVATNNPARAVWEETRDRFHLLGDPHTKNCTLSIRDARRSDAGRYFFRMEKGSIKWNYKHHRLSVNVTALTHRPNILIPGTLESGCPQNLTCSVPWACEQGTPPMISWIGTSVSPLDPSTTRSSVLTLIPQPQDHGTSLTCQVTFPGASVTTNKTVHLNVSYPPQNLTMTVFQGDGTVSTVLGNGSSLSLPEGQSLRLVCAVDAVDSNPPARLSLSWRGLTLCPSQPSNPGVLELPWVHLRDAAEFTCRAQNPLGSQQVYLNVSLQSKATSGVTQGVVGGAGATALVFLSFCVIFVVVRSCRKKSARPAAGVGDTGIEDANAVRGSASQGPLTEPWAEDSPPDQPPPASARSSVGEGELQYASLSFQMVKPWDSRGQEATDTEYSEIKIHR

Trypanosoma cruzi = test: Trypanosoma cruzi phosphomannomutase and mannose-1-phosphate guanylyltransferase assay; type: functional; details: 10 µM
[5] = biological target: T2, Arginase-2, mitochondrial (Homo sapiens) (UniProt P78540); test: in vitro enzyme assay to detect the production of urea directly proportional to the activity of Arginase II; type: functional; details: 33.3 µM; further: in the data most compounds retested in dose-response had high values
T2 sequence (whole entry): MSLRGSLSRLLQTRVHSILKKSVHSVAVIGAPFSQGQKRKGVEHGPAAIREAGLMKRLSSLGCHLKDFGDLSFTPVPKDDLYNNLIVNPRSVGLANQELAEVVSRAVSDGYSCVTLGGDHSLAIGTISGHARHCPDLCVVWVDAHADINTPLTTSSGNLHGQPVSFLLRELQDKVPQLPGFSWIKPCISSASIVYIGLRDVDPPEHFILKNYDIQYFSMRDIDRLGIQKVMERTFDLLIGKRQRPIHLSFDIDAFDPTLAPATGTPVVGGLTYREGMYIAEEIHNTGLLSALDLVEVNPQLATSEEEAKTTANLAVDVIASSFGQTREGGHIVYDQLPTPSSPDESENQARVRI

[6] = biological target: T3, Proteasome subunit beta (Trypanosoma cruzi) (UniProt O96673); test: Trypanosoma cruzi proteasome chymotrypsin-like activity (TcProtChymo) assay.; further: in the data most compounds retested in dose-response had high values; type: functional; details: 9.37 µM
T3 sequence (whole entry): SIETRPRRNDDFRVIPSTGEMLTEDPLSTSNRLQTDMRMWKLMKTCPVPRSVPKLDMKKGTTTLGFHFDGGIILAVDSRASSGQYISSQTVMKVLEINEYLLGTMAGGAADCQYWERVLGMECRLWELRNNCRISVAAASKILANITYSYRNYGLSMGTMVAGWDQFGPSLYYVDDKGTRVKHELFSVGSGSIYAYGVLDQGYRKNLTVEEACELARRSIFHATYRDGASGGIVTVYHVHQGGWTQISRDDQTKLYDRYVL

Homo sapiens = organism: Homo sapiens; test: To identify inhibition of the IFN signalling (Jak-Stat) pathway via expression of an eGFP reporter gene under the control of an IFN-stimulated response element (ISRE) containing MxA promoter.; type: functional; details: 30 µM
[7] = biological target: T4, Tyrosyl-tRNA synthetase, putative (Trypanosoma cruzi (strain CL Brener)) (UniProt Q4DSP6); test: Trypanosoma cruzi tyrosyl tRNA synthetase (TcYRS) _High Tyrosine SOP; type: functional; details: 30 µM; further: in the data most compounds retested in dose-response had high values
T4 sequence (whole entry): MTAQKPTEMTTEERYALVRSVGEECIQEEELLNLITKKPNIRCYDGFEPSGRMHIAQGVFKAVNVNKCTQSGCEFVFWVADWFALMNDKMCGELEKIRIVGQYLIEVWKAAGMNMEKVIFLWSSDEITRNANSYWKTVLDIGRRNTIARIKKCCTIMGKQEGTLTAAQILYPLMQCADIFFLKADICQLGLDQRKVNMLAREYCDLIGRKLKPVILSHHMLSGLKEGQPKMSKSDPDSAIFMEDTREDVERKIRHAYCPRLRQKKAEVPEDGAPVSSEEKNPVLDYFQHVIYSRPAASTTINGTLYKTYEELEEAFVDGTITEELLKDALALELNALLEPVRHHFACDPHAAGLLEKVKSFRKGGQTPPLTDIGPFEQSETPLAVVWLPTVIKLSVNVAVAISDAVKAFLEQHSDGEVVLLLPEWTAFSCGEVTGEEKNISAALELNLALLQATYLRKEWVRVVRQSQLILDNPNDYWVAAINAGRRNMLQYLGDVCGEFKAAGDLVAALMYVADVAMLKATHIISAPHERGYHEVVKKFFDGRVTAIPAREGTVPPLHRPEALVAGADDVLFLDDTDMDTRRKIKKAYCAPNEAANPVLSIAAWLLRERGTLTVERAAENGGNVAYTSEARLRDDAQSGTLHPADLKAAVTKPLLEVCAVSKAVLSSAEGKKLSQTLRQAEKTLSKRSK

[8] = biological target: T4, Tyrosyl-tRNA synthetase, putative (Trypanosoma cruzi (strain CL Brener)); test: Trypanosoma cruzi tyrosyl tRNA synthetase (TcYRS) SOP; type: functional; details: 30 µM
[9] = biological target: Chromo domain-containing protein 1 (Saccharomyces cerevisiae (strain ATCC 204508 / S288c) (Baker's yeast)) (UniProt P32657); test: ScCHD-1 Enzyme Inhibition Assay; type: functional; details: 30 µM; further: in the data most compounds retested in dose-response had high values
Chromo domain-containing protein 1 (Saccharomyces cerevisiae (strain ATCC 204508 / S288c) (Baker's yeast)), sequence (P32657 whole entry, the tested form may be a part): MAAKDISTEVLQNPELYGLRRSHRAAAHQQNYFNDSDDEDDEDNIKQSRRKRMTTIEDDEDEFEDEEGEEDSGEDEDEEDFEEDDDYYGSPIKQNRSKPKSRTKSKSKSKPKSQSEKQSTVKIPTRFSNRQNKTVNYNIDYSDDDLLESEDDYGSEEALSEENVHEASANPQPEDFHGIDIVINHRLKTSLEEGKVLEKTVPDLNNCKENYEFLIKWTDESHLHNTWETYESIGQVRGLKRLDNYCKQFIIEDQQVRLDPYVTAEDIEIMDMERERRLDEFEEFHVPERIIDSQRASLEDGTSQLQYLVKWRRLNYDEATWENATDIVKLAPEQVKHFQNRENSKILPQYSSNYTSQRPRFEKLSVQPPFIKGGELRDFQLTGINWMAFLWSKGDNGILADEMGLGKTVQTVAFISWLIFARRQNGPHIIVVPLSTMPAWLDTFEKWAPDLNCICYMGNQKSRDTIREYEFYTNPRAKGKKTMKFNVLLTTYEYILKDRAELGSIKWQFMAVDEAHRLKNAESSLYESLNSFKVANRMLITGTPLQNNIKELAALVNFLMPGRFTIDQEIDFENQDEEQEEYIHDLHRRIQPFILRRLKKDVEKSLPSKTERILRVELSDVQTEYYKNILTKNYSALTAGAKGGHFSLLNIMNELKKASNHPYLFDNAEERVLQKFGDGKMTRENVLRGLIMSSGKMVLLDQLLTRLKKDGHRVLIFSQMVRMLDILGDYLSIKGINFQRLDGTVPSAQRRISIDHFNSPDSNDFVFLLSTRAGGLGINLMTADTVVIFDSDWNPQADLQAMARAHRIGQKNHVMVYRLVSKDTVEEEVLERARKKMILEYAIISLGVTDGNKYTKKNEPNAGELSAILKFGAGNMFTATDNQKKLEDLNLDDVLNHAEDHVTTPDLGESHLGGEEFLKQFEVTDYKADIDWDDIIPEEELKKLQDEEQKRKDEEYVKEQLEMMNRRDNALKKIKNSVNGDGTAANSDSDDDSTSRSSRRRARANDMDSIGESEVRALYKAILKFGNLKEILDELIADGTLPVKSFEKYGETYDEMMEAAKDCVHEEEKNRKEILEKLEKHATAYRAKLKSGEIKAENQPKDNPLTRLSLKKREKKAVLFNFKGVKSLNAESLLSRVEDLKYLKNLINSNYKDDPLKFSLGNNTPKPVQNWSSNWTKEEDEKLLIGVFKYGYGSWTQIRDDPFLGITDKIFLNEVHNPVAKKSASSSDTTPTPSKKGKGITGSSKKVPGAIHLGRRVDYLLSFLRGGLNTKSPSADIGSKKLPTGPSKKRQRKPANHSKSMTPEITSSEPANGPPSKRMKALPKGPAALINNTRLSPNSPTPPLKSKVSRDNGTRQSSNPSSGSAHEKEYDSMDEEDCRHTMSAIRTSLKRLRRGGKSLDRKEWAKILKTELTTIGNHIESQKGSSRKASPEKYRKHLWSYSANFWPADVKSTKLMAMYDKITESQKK

Protein translocase subunit SecA (Escherichia coli (strain K12)), sequence (P10408 whole entry): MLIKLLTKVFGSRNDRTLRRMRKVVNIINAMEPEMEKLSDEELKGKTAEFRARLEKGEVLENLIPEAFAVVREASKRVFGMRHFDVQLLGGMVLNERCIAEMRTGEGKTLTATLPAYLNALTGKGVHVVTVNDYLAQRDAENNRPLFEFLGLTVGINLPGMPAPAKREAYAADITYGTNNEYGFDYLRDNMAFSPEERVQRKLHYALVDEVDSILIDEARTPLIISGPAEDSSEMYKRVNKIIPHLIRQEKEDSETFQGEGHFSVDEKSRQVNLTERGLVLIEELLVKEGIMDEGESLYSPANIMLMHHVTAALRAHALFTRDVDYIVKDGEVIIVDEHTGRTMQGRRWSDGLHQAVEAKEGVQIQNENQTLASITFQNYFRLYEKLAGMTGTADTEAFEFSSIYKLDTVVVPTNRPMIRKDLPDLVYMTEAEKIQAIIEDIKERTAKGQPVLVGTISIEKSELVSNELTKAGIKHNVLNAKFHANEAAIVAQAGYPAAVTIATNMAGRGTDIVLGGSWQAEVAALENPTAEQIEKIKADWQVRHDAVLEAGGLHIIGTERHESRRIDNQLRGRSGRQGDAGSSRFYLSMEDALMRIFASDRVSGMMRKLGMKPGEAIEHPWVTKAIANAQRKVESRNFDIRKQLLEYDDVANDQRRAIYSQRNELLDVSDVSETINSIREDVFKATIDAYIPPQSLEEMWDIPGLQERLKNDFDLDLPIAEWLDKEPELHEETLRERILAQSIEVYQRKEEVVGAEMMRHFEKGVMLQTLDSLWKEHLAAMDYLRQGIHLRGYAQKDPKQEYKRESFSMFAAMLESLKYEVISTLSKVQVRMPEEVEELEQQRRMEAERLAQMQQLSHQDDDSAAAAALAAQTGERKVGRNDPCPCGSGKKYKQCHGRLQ

For `Cc1cc(CN2CCN(C(=O)NC(C)Cn3ccnc3)CC2)no1` (stereo not drawn), the Percent Effect [1] was -1.68%, the Percent Effect [2] was 5.26% and the Percent Effect [3] was 3.31%. For the same molecule, the Percent Effect [4] was 7.81%, the Percent Effect (Trypanosoma cruzi) was 3.38% and the Percent Effect [5] was 1.53%. For the same molecule, the Percent Effect [6] was -4.18%, the Percent Effect (Homo sapiens) was 9.94% and the Percent Effect [7] was 3.43%. It also gave a Percent Effect [8] of 7.32% and a Percent Effect [9] of -4.96%.

In the case of `CC(Cn1cccn1)NC(=O)N(C)Cc1ccc(Cl)s1` (stereo not drawn), the Percent Effect [1] is reported as -7.83%, the Percent Effect [2] is reported as 2.53% and the Percent Effect [3] is reported as -3.14%. For the same molecule, the Percent Effect [4] was 9.63%, the Percent Effect (Trypanosoma cruzi) was 7.27% and the Percent Effect [5] was -8.37%. The Percent Effect [6] was 0.409%, the Percent Effect (Homo sapiens) was 2.27% and the Percent Effect [7] was -1.48%. For the same molecule, the Percent Effect [8] was 3.8% and the Percent Effect [9] was -2.46%.

Work on `Cc1c(C(=O)NC(C)C(C)C)nnn1-c1cccc2c1CCN(C)C2` (stereo not drawn) yielded a Percent Effect [1] of -4.44%, a Percent Effect [2] of 10.5% and a Percent Effect [3] of -6.99%. The Percent Effect [4] was 3.62%, the Percent Effect (Trypanosoma cruzi) was 1.85% and the Percent Effect [5] was -17.8%. It also gave a Percent Effect [6] of 7.19%, a Percent Effect (Homo sapiens) of 3.15% and a Percent Effect [7] of 3.19%. It also gave a Percent Effect [8] of 0% and a Percent Effect [9] of -11.2%.

Molecule `Cc1nc(CN2CCOC(CN(C)c3cccnn3)C2)cs1` (stereo not drawn) has a Percent Effect [1] of 0.938%, a Percent Effect [2] of 0% and a Percent Effect [3] of -2.69%. For the same molecule, the Percent Effect [4] was -0.951%, the Percent Effect (Trypanosoma cruzi) was 4.8% and the Percent Effect [5] was 1.47%. The Percent Effect [6] was 5.74%, the Percent Effect (Homo sapiens) was 10.8% and the Percent Effect [7] was 2.86%. The Percent Effect [8] was 2.35% and the Percent Effect [9] was 0.286%.

`Cc1nc(Nc2nnc(C)s2)cc(C2CCCN2C)n1` (stereo not drawn) gave a Percent Effect [1] of -1.27%, a Percent Effect [2] of 16% and a Percent Effect [3] of 3.75%. The Percent Effect [4] was -11.6%, the Percent Effect (Trypanosoma cruzi) was -2.95% and the Percent Effect [5] was -4.43%. It also gave a Percent Effect [6] of 15.1%, a Percent Effect (Homo sapiens) of 29.1% and a Percent Effect [7] of 2.13%. The Percent Effect [8] was 3.85% and the Percent Effect [9] was -6.23%.

For `CNC(=O)CC1CCN(Cc2nc(-c3ccc(SC)cc3)oc2C)CC1`, the Percent Effect [1] was -7%, the Percent Effect [2] was 2.7% and the Percent Effect [3] was -0.898%. The Percent Effect [4] was 2.66%, the Percent Effect (Trypanosoma cruzi) was -2.7% and the Percent Effect [5] was -0.952%. It also gave a Percent Effect [6] of 11.7%, a Percent Effect (Homo sapiens) of 13.2% and a Percent Effect [7] of 7.94%. The Percent Effect [8] was 0% and the Percent Effect [9] was -2.7%.

`CCn1cc(C(=O)NCc2csc(Br)c2)cn1` was tested, and the Percent Effect [1] was -4.42%, the Percent Effect [2] was 3.8% and the Percent Effect [3] was 6.27%. It also gave a Percent Effect [4] of 4.51%, a Percent Effect (Trypanosoma cruzi) of -2.97% and a Percent Effect [5] of 3.23%. It also gave a Percent Effect [6] of 7.72%, a Percent Effect (Homo sapiens) of 13.6% and a Percent Effect [7] of -1.04%. The Percent Effect [8] was 7.59% and the Percent Effect [9] was -2.95%.

`CCOCC1CN(S(C)(=O)=O)Cc2ncn(CC3CC3)c21` (stereo not drawn) was tested, and the Percent Effect [1] was -2.41%, the Percent Effect [2] was 13.5% and the Percent Effect [3] was -8.53%. For the same molecule, the Percent Effect [4] was 6.97%, the Percent Effect (Trypanosoma cruzi) was 3.81% and the Percent Effect [5] was -1.24%. It also gave a Percent Effect [6] of 5.58%, a Percent Effect (Homo sapiens) of -4.29% and a Percent Effect [7] of 6.45%. The Percent Effect [8] was 13.6% and the Percent Effect [9] was -6.43%.
